Here are results for 11 compounds from PubChem BioAssay.

Each structure is given as a SMILES string. Activity calls are given as the source filed them.

The nature of experiment [1]: binders of probe aFSTL3 on microarray, primary screen, stem cell growth factor project, biochemical, small-molecule microarray, fluorescence 635/667 (AID 1064).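 Note: measures binding of the biotinylated anti-FSTL3 antibody to printed compounds.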 To be noted: higher = more signal.
The nature of experiment [2]: binders from COS7 lysate, DM2A8 probe, primary screen, torsin A project, cell lysate, small-molecule microarray, fluorescence 635/667 (AID 1065). As to conditions: higher = more signal, COS7 lysate expressing mutant human TOR1A.
The nature of experiment [3]: binders of probe aFGF2 on microarray, primary screen, stem cell growth factor project, biochemical, small-molecule microarray, fluorescence 635/667 (AID 1067).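 Note: measures binding of biotinylated aFGF2 protein to printed compounds on slides; z-score merges feature fluorescence and signal-to-noise across triplicate slides.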 As to conditions: higher = more signal.
Experiment [4] is described as follows: binders of probe aFGF10 on microarray, primary screen, stem cell growth factor project, biochemical, small-molecule microarray, fluorescence 635/667 (AID 1071).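 Note: score merges 667 nm spot intensity and signal to noise from triplicate slides.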 To be noted: higher = more signal.
Experiment [5] has as its target Neurogenic locus notch homolog protein 2 (Homo sapiens) (UniProt Q04721). The experiment can be described thus: Notch2 binders on small-molecule microarrays, primary screen, biochemical, small-molecule microarray, 635 nm fluorescence, stem cell growth factors (AID 1073). To be noted: Notch2 binding, higher = more signal.
Experiment [6] addresses Pro-neuregulin-1, membrane-bound isoform (Homo sapiens) (UniProt Q02297). The experiment can be described thus: NRG1 binders on small-molecule microarrays, primary screen, psychiatric disease protein project, biochemical, small-molecule microarray, fluorescence 635/667 (AID 1075).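 Note: score combines 667 nm spot fluorescence with signal to noise.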 To be noted: NRG1 binding, 635 nm fluorescence, higher = more signal.
Experiment [7] deals with Neuregulin-1 EGF-like domain. The experiment can be described thus: binders of neuregulin-1 EGF-like domain, primary screen, biochemical, small-molecule microarray, 635 nm fluorescence (AID 1081).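 Note: binding of the protein to compounds printed on small-molecule microarray slides.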 As to conditions: small-molecule microarray binding, higher = more signal.
The nature of experiment [8]: FRG1 promoter luciferase signal modulators, primary screen, FRG1 inhibition for FSHD, cell-based, C2C12 myotubes, firefly/Renilla luciferase, luminescence (AID 1084). To be noted: higher = more signal, called active from +8 up or from −8 down.
The nature of experiment [9]: binders of probe aFST on microarray, primary screen, stem cell growth factor project, biochemical, small-molecule microarray, fluorescence 635/667 (AID 1086).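 Note: score merges 667 nm fluorescence with signal-to-noise of each printed compound spot.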 To be noted: higher = more signal.
The nature of experiment [10]: binders of probe aHhip on microarray, primary screen, stem cell growth factor project, biochemical, small-molecule microarray, fluorescence 635/667 (AID 1087).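 Note: score merges spot fluorescence at 667nm with spot signal to noise ratio.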 To be noted: higher = more signal.

Pro-neuregulin-1, membrane-bound isoform (Homo sapiens), sequence (Q02297 whole entry, looked up, the tested form may be a part, canonical isoform): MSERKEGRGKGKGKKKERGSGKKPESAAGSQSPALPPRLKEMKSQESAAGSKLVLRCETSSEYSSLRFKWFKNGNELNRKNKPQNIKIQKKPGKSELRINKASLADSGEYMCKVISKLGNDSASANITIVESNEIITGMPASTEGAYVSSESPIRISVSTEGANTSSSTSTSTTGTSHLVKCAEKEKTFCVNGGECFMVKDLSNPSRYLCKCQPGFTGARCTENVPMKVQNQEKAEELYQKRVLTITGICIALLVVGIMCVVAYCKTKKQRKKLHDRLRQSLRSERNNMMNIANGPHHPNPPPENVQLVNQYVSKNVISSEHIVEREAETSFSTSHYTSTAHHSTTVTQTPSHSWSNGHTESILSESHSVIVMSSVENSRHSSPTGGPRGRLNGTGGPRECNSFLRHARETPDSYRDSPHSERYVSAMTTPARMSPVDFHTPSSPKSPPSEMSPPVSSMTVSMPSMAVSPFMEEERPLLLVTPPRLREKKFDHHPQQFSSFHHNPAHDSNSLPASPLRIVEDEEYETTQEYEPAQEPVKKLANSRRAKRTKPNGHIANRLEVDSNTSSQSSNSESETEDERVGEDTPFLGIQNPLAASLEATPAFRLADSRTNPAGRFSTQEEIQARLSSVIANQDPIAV
Neurogenic locus notch homolog protein 2 (Homo sapiens), sequence (Q04721 whole entry, looked up, canonical isoform): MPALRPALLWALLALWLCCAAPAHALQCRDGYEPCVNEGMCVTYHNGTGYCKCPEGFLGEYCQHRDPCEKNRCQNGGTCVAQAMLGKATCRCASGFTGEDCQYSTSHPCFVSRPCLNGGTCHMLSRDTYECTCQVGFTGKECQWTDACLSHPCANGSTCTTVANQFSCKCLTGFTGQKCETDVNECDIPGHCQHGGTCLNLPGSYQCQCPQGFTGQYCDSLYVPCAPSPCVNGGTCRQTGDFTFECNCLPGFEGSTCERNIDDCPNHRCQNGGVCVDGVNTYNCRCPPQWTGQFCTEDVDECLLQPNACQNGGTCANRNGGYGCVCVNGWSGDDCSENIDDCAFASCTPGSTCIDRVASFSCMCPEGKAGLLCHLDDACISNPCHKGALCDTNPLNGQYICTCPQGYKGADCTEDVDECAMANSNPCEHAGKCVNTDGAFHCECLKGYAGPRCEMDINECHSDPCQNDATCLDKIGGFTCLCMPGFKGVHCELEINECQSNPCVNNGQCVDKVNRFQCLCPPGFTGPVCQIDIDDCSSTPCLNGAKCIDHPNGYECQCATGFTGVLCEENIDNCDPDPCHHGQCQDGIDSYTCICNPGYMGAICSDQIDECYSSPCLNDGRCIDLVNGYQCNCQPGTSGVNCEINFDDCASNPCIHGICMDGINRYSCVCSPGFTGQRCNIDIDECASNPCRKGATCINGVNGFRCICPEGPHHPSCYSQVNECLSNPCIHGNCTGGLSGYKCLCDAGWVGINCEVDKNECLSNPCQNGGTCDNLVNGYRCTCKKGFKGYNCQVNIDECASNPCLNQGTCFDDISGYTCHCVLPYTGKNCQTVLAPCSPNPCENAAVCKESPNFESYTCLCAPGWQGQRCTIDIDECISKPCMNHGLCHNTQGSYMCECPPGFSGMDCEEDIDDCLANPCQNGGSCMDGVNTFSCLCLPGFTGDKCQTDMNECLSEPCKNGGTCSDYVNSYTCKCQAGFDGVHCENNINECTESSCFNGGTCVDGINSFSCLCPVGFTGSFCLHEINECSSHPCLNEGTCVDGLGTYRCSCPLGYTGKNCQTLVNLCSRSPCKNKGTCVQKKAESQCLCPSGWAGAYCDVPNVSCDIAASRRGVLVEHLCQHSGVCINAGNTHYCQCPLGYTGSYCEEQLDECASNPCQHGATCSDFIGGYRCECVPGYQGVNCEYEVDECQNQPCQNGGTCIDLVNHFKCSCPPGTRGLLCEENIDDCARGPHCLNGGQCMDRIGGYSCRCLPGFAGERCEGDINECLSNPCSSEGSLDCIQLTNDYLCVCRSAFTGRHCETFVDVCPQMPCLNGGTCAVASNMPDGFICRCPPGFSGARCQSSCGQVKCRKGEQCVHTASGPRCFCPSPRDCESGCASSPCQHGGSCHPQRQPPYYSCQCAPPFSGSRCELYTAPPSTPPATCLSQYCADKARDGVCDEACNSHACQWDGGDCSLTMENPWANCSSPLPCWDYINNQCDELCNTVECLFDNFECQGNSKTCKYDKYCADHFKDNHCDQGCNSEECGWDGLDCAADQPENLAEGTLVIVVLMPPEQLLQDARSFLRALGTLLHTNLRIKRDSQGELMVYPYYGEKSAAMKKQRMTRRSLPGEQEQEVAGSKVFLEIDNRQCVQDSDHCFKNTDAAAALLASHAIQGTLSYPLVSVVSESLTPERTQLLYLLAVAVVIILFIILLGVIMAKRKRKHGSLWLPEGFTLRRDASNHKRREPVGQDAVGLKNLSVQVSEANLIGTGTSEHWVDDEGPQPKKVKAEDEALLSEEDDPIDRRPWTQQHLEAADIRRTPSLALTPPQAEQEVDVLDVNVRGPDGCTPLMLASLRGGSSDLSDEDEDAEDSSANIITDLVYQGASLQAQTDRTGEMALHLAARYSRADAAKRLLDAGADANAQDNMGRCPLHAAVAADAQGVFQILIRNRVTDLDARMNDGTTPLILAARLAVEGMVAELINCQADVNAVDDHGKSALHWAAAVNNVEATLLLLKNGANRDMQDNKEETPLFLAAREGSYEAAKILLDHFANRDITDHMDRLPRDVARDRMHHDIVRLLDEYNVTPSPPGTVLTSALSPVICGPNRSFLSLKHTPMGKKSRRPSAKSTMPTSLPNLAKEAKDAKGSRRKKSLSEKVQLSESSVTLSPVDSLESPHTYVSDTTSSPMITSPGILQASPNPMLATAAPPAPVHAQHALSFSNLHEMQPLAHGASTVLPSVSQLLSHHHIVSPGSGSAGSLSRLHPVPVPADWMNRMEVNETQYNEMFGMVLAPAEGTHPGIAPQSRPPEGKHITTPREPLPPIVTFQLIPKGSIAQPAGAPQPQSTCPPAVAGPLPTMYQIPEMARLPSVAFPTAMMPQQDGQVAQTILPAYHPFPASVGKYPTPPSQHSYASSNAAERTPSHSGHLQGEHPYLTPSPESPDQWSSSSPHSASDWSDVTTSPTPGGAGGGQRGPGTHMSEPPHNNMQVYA

`C=C(COC)/C(=C/C[C@@H](OC(=O)c1ccncc1)c1ccccc1OCCO)c1cnc2ccccc2c1`: the composite z-score was -0.421 in experiment [1]; 0.749 in [2]; -0.085 in experiment [3]; 0.922 in [4]; 1.58 in [5]; 0.495 in [6]. The composite z-score is 1.17 in experiment [7], 0.525 in [9] and -0.159 in experiment [10]. In addition, the z-score in experiment [8] is -0.828 (inactive).
Turning to `[N-]=[N+]=Nc1ccccc1C[C@]1(C(=O)N2CCCCC2)N=C(c2ccc(OCCCO)cc2)O[C@H]1c1ccccc1`, the composite z-score in experiment [1] is 0.484; in [2] it was 0.593; in experiment [3], -0.0332; in [4], 1.21; in experiment [5], 1.36; in [6], 0.733. Besides, the composite z-score in [7] was 1.08; in experiment [9], 0.933; in experiment [10], 0.154. In experiment [8], the z-score is -3.1 (inactive).
`C[C@]1(C(=O)O)c2ccccc2C(=O)N(Cc2cc(C(F)(F)F)cc(C(F)(F)F)c2)[C@H]1c1ccc(CO)cc1`: the composite z-score was -0.0018 in experiment [1]; -0.48 in [2]; -0.152 in experiment [3]; 0.159 in [4]; -0.0211 in experiment [5]; -0.179 in experiment [6]. For the same compound, the composite z-score in [7] was 0.0653; in experiment [9], 0.192; in [10] it was -0.236. The z-score in experiment [8] is 0.192 (inactive).
Regarding `C=C(CCCC)C(=O)CC[C@H](OC(=O)c1ccccc1-c1ccccc1C(=O)O)c1cccc(OCCO)c1`, the composite z-score in experiment [1] is 0.0622; in experiment [2], 0.375; in [3], -0.133; in experiment [4] it was -0.416; in experiment [5] it was -1.37; in experiment [6], 1.29. Moreover, the composite z-score is 0.652 in [7], -0.284 in experiment [9] and -0.0994 in [10]. In experiment [8], the z-score is -0.0278 (inactive).
Turning to `C=CCNC(=O)[C@@H]1[C@H]2C(=O)O[C@H](c3ccccc3)[C@H](c3ccccc3)N2[C@H](c2ccc(O)cc2)[C@@]12C(=O)N(C(=O)OCCOC)c1ccc(C#CCC(C(=O)OC)C(=O)OC)cc12`, the composite z-score is -0.292 in experiment [1]; 1.27 in experiment [2]; 0.048 in experiment [3]; 0.769 in experiment [4]; 1.14 in experiment [5]; 0.946 in experiment [6]. Moreover, the values for the composite z-score in experiment [7], in [9] and in [10] were 1.18, 0.884 and 0.0266, respectively. The z-score in experiment [8] was -0.614 (inactive).
As to `CCCCN1CC=CC23O[C@@H]4C=CCCOC(=O)C4[C@H]2C(=O)N(CCO)[C@@H]3C1=O` (stereo not given in full), the composite z-score in experiment [1] is 0.18; in experiment [2] it was -0.881; in [3], -0.276; in experiment [4] it was 1.02; in experiment [5], -1.29; in experiment [6], -0.944. For the same compound, the composite z-score was -0.397 in experiment [7], -1.01 in experiment [9] and 0.176 in experiment [10]. In [8], the z-score was -0.183 (inactive).
Regarding `COc1cc(CO)cc(I)c1O[C@H]1C=C(C(=O)NCCO)C[C@@H](N(CCN2CCOCC2)C(=O)C2CCCO2)[C@@H]1O` (stereo not given in full), the composite z-score was -0.351 in experiment [1]; 0.193 in experiment [2]; -0.109 in [3]; 0.228 in experiment [4]; 1.14 in experiment [5]; -0.34 in [6]. In addition, the results for the composite z-score in experiment [7], in [9] and in [10] were 0.201, 0.0496 and -0.0383, respectively. The z-score in experiment [8] was 0.104 (inactive).
Regarding `C=C(C(=O)CC[C@@H](OC(=O)c1ccccc1-c1ccccc1C(=O)O)c1cccc(OCCO)c1)C(C)C`, the composite z-score in experiment [1] was -0.308; in experiment [2] it was 2.23; in [3], -0.0577; in [4], 1.22; in experiment [5], 0.234; in [6], 0.535. The composite z-score is -0.141 in [7], -0.156 in experiment [9] and 0.154 in experiment [10]. The z-score in [8] was 0.345 (inactive).
With `COCCOC(=O)N1C(=O)[C@@]2(c3cc(C#CC4=CCCCC4)ccc31)[C@H](C(=O)N1CCCCCCC1)[C@H]1C(=O)O[C@H](c3ccccc3)[C@H](c3ccccc3)N1[C@@H]2c1ccccc1OCCO`, the composite z-score in experiment [1] stood at 2.57; in [2] it was 0.571; in experiment [3] it was 0.0328; in experiment [4] it was 0.271; in experiment [5], 1.08; in experiment [6], 1.11. The composite z-score amounted to 1.18 in [7], 2.04 in experiment [9] and 0.33 in experiment [10]. Moreover, the z-score in experiment [8] was 0.927 (inactive).
In the case of `CCCCC(=C=CC[C@@H](O)c1ccc(OCCO)cc1)CCO`, the composite z-score in experiment [1] is -0.171; in [2], 0.532; in experiment [3], -0.087; in experiment [4] it was 0.558; in [5], -0.051; in experiment [6] it was 1.65. Also, the composite z-score came to 0.922 in [7], 0.0121 in experiment [9] and 0.176 in experiment [10]. For the same compound, the z-score in experiment [8] was -0.58 (inactive).
Regarding `Cc1c(NC(=O)/C(C#N)=C/C=C/c2ccc([N+](=O)[O-])cc2)c(=O)n(-c2ccccc2)n1C`, the composite z-score in experiment [1] is -0.309; in experiment [2], 0.129; in experiment [3], -0.0718; in [4], 0.906; in experiment [5], 1.63; in experiment [6], 1.65. The values for the composite z-score in [7], in experiment [9] and in experiment [10] were 1.25, 0.854 and -0.0867, respectively. The z-score in experiment [8] was 3.34 (inactive).
